Drawing on PubChem BioAssay (NCI), this text covers growth for 40 compounds.

About 83,000 compounds went through this panel and 20% of them were active in at least one assay; those are over-represented in the sample as a whole.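 Assay: single dose, 48 h. Readout: percent growth (0 = no net growth; negative = cell death). Active: <10.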 Values without a mark were called inactive. Active and inactive are the calls of the source.

This experiment relates to HL-60(TB) leukemia. The experiment is described as follows: NCI-60 one-dose screen, 48 h (100 = growth as untreated, 0 = no growth, -100 = all killed). Particulars: 10 µM unless noted.
Take `CCn1cc(C(=O)O)c(=O)c2cnc(N3CCCC3)nc21`: the growth is 75.9%.

For the compound `CC/C(=C\c1ccc(OC)cc1)C(=O)c1ccc(OC)cc1`, the growth was 131%.

Regarding `CCN(CC)CCCC(C)Nc1c2ccc(Cl)cc2nc2cc(OC)c(OC)cc12` (stereo not given), the growth is 6.67% (active).

Turning to `CCOc1ccc(NC(=O)c2cc(OC)c(OC)c(OC)c2)cc1`, the growth is -8.94% (active).

For the compound `Oc1ccc(/C=C/c2ccc(O)cc2)cc1`, the growth was 43.6%.

Take `COc1ccc(/C=C/C(c2cc(OC)c(OC)c(OC)c2)n2ccnc2)cc1O` (stereo not given): the growth was -36.6% (active).

Consider `O=C(CCn1cnc2c(cc(-c3ccccc3)n2-c2ccccc2)c1=O)Nc1ccc(F)cc1`, for which the growth was 86.6%.

Consider `CCN1C(=O)N(CC)C2C1NN=c1s/c(=C3\C(=O)N(CCC(C)C)c4ccccc43)c(=O)n12` (stereo not given), for which the growth is -38.2% (active).

On to `CC(=O)N=c1ccc2nc3c(cc(N)c4ccccc43)oc-2c1`, for which the growth was -82.9% (active).

For the compound `C1=CC2(C=C1)OC21CCC2(C=CC3(C2)OC3C2CCCCC2)CC1` (stereo not given), the growth is 105%.

For `COc1ccc(NC(=O)c2cccc(C3CCc4c(cc(OC)c(OC)c4OC)O3)c2)cc1` (stereo not given), the growth was -8.38% (active).

As for `Cl.Fc1c[c-]c(-c2ccccn2)c(F)c1.[Pt].c1ccc([PH+](C[PH+](c2ccccc2)c2ccccc2)c2ccccc2)cc1`, the growth was -33.7% (active).

In the case of `COc1cc(Cl)ccc1C`, the growth was 107%.

`COc1cc(NC(=O)CSc2nc3ccc(C)cc3c(=O)n2-c2ccccc2)cc(OC)c1OC`: the growth was 89.1%.

Regarding `CCOC(=O)CC(C)=N`, the growth is 93.9%.

Regarding `CC(C)C1CCCCC1O` (stereo not given), the growth is 193%.

For the compound `COc1ccc(-c2nc3ncccn3c2-c2nnc(-c3ccsc3C)o2)cc1`, the growth is 92.5%.

As to `COc1cc(Nc2ncccc2NC(=O)c2cn(Cc3cccc(Oc4ccccc4)c3)nn2)cc(OC)c1`, the growth is 64.6%.

`Cc1ccc(-c2nn(CC(=O)N3CCOCC3)c(N)c2C#N)cc1`: the growth is 103%.

For `COc1ccc(C2CC(c3cc(OC)c(OC)c(OC)c3)=NN2)cc1` (stereo not given), the growth was 60.1%.

Take `Cc1[nH]n(C(N)=S)c(=O)c1N=Nc1ccc(F)c(Cl)c1`: the growth was 90.6%.

Take `Cc1cc(=O)n(-c2ccc(F)cc2)[nH]1`: the growth is 101%.

For the compound `CCN1CCN(C(=O)[C@@]2(C)CC[C@]3(C)CC[C@]4(C)C(=CC(=O)[C@@H]5[C@@]6(C)CC[C@H](OCCC#N)C(C)(C)[C@@H]6CC[C@]54C)[C@@H]3C2)CC1`, the growth was 90.3%.

Turning to `O=C(COCc1c(-c2ccccc2)no[n+]1[O-])Nc1nc(-c2ccc(Cl)cc2)cs1`, the growth is 119%.

As for `Clc1ccccc1Nc1nnc(-c2ccncc2)s1`, the growth was 79.1%.

Turning to `O=C(Cn1cncn1)Nc1ccc(-c2nc3ccccc3s2)cc1`, the growth was 102%.

As to `O=S(=O)(c1ccc(NCSc2nc3ccccc3s2)cc1)c1ccc(NCSc2nc3ccccc3s2)cc1`, the growth is 72.7%.

`COc1cnc2c(c1)C(=O)c1c-2n(CCCN2CCNCC2)c(=O)c2cc(Cl)ccc12`: the growth is -44.9% (active).

`CC(C)CCN(CCC(C)C)CC(=O)Nc1ccc(S(=O)(=O)c2ccc(NC(=O)CN(CCC(C)C)CCC(C)C)cc2)cc1`: the growth is 19.1%.

In the case of `Cc1nc(-c2cn3c(n2)-c2ccc(-c4cnn(C(C)(C)C(N)=O)c4)cc2OCC3)n(C(C)C)n1`, the growth is 35.7%.

Turning to `CC[C@H](Nc1nc(N)nc(C)c1C#N)c1nc2cccc(NCc3ccc(C(=O)NO)cc3)c2c(=O)n1-c1ccccc1`, the growth was 2.45% (active).

Consider `O=C(CCCCCNC(=O)c1cc(=O)c(O)co1)Nc1ccccc1`, for which the growth was 106%.

Regarding `CCCCCCCCNc1ncnc2c1ncn2Cc1nnc2c3ccccc3c(Cl)nn12`, the growth was 29.2%.

`Cc1cc2c3c(cccc3c1)C(=O)c1ccccc1-2`: the growth is 101%.

As for `COc1cc(/C=C2\SC(=S)N(/C=C/c3nc4ccccc4[nH]c3=O)C2=O)cc(OC)c1OC`, the growth is 70%.

In the case of `Cc1ccc(C(=O)c2sc3nc4c(cc3c2N)CCCC4)c(C)c1`, the growth was -3.28% (active).

On to `C#CC[C@@H]1C[C@]2(C)[C@H]3CC[C@@H]4[C@H]5[C@H](C(=C)C)CC[C@]5(C(=O)O)CC[C@@]4(C)[C@]3(C)CC[C@H]2C(C)(C)[C@H]1O`, for which the growth is 44.2%.

In the case of `Cc1ccc(S(=O)(=O)OC[C@@]2(C)CC[C@]3(C)CC[C@]4(C)C(=CC[C@@H]5[C@@]6(C)CCCNC(C)(C)[C@@H]6CC[C@]54C)[C@@H]3C2)cc1`, the growth is -63% (active).

Consider `O=NN(CC(=O)NNc1ccccc1)CC(=O)NNc1ccccc1`, for which the growth is 31.6%.

On to `CCOC(=O)[C@@H](Cc1ccccc1)NC(=O)c1[nH]c2ccc(Cl)cc2c(=O)c1C`, for which the growth is 104%.
